Source: PubChem BioAssay (EPA / NIEHS)
Where “and” joins values, the source holds several entries; their conditions need not be identical. Identical values can stand only once. Where a structure was tested more than once in an assay, its records may differ in their call. Calls of active or inactive are those of the source. Rule for the calls: active = hit-call score of the fitted dose curve at least 0.9, where 1 is the maximum; inactive = score below 0.9.

Key:
[1] = target: Bile acid receptor (Homo sapiens) (UniProt Q96RI1); assay: ATG_IR1_CIS: Attagene CIS-FACTORIAL HepG2 Assay for human Nuclear Receptor Subfamily 1 Group H Member 4 (NR1H4), IR1 submotif (AID 2282946); conditions: IR1 reporter transcription, actives raise or lower the signal
How it was run: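 Readout: reporter transcript levels by RT-PCR with fluorescent capillary electrophoresis, from HepG2 cells transiently transfected with multiplexed cis-regulated reporters and dosed 24 h. Gain- or loss-of-signal fitted versus DMSO negative control.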

[2] = ATG_GRE_CIS: Attagene CIS-FACTORIAL HepG2 Assay for human Glucocorticoid Response Elements (GRE) (AID 2282947); conditions: HepG2 GRE cis-reporter, Attagene multiplex mRNA; actives raise or lower the signal
How it was run: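 HepG2, transient cis-reporter transfection, 24 h. Reporter mRNA: RT-PCR then CE, fluorescence. Fit both directions vs DMSO.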

[3] = ATG_ISRE_CIS: Attagene CIS-FACTORIAL HepG2 Assay for human Interferon Regulatory Factor 1 (IRF1) binding to an Interferon-Stimulated Response Element (ISRE) (AID 2282948); conditions: HepG2 ISRE cis-reporter (Attagene), mRNA transcription readout; actives raise or lower the signal
How it was run: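 Signal reflects induction or loss of ISRE-linked reporter mRNA in transiently transfected HepG2 cells after a 24 h treatment, detected by fluorescent RT-PCR fragments on capillary electrophoresis and normalised to DMSO.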

[4] = ATG_M_32_CIS: Attagene CIS-FACTORIAL HepG2 Assay for M32 Transcription Factor (Internal Marker) (AID 2282949); conditions: HepG2 Attagene cis-factorial M32 reporter, mRNA; actives raise or lower the signal;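 note: background control marker of the multiplexed CIS panel rather than a real target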
How it was run: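 Using DMSO as baseline, bidirectional curve fits were applied to reporter mRNA signals. These came from transiently transfected HepG2 cells exposed for 24 h, with RNA analysed by RT-PCR, FAM primer extension, HpaI digestion and CE.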

[5] = ATG_M_06_CIS: Attagene CIS-FACTORIAL HepG2 Assay for M06 Transcription Factor (Internal Marker) (AID 2282950); conditions: HepG2 Attagene CIS-FACTORIAL M06 internal marker reporter; actives raise or lower the signal
How it was run: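 Steps: transfect HepG2 with multiplexed cis-element reporter constructs; dose chemical 24 h; extract RNA with DNase treatment; reverse-transcribe, PCR-amplify, 6-FAM label, HpaI digest; separate fragments by capillary electrophoresis. Activity fitted both directions versus DMSO.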

[6] = target: Hypoxia-inducible factor 1-alpha (Homo sapiens) (UniProt Q16665); assay: ATG_HIF1a_CIS: Attagene CIS-FACTORIAL HepG2 Assay for human Hypoxia Inducible Factor 1 (HIF1A) (AID 2282951); conditions: HepG2 Attagene cis-factorial HIF1a reporter transcription; actives raise or lower the signal
How it was run: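 RT-PCR/capillary electrophoresis fluorescence readout of reporter transcripts from endogenous-TF-driven cis elements in transfected HepG2 cells, 24 h exposure; activity fitted in both directions against DMSO controls.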

[7] = target: Hepatocyte nuclear factor 6 (Homo sapiens) (UniProt Q9UBC0); assay: ATG_HNF6_CIS: Attagene CIS-FACTORIAL HepG2 Assay for human Hepatocyte Nuclear Factor 6 (HNF6) (AID 2282952); conditions: HepG2 Attagene cis-factorial HNF6 reporter transcription; actives raise or lower the signal
How it was run: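 Using cis-element reporters in HepG2 liver cells, the assay tracks endogenous factor-driven transcription 24 h post-dosing. Signal comes from 6-FAM-labelled, HpaI-digested RT-PCR fragments, with gain or loss scored against DMSO.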

[8] = target: Heat shock factor protein 1 (Homo sapiens) (UniProt Q00613); assay: ATG_HSE_CIS: Attagene CIS-FACTORIAL HepG2 Assay for human Heat Shock Transcription Factor 1 (HSE) (AID 2282953); conditions: HepG2 HSE cis-reporter, Attagene RNA transcription; actives raise or lower the signal
How it was run: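 Cells were transfected with cis-element-driven reporter constructs, dosed for 24 h, then total RNA was reverse-transcribed and reporter cDNA amplified, FAM-labelled and digested with HpaI. Fragments were resolved by capillary electrophoresis; gain or loss was fitted against DMSO.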

[9] = ATG_MRE_CIS: Attagene CIS-FACTORIAL HepG2 Assay for human Metal Responsive Element (MRE) (AID 2282954); conditions: HepG2 MRE cis-reporter transcription, Attagene multiplex; actives raise or lower the signal
How it was run: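 Readout: capillary electrophoresis of 6-FAM-labelled, HpaI-digested RT-PCR reporter products. System: HepG2 cells carrying transient multiplexed cis reporters, dosed 24 h. Analysis: bidirectional fit, DMSO baseline.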

[10] = ATG_PBREM_CIS: Attagene CIS-FACTORIAL HepG2 Assay for human Phenobarbital-responsive Enhancer Module (PBREM) (AID 2282955); conditions: HepG2 PBREM cis-reporter, Attagene multiplexed transcription; actives raise or lower the signal
How it was run: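 Reporter mRNA read by RT-PCR, 6-FAM primer extension, HpaI digestion and capillary electrophoresis. Transfected HepG2 cells, 24 h compound exposure. Gain or loss of signal fitted bidirectionally relative to DMSO baseline.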

[11] = target: Paired box protein Pax-6 (Homo sapiens) (UniProt P26367); assay: ATG_Pax6_CIS: Attagene CIS-FACTORIAL HepG2 Assay for human Paired Box 6 (PAX6) (AID 2282956); conditions: HepG2 CIS-FACTORIAL PAX6 reporter transcription, RNA readout; actives raise or lower the signal
How it was run: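 Values derive from bidirectional curve fitting of reporter mRNA signal relative to DMSO. HepG2 cells bearing transfected cis-regulated MRTUs were exposed for 24 h; transcripts were read by RT-PCR and capillary electrophoresis.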

[12] = ATG_PPRE_CIS: Attagene CIS-FACTORIAL HepG2 Assay for human Peroxisome Proliferator-activated Response Element (PPRE) (AID 2282958); conditions: HepG2 PPRE cis-element reporter, Attagene transcription factor profiling; actives raise or lower the signal
How it was run: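 Read-out: fluorescent reporter mRNA fragments resolved by capillary electrophoresis after RT-PCR. HepG2 cells carried transiently transfected PPRE-driven cis reporter constructs and were dosed for 24 h; gain or loss of signal fitted relative to DMSO.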

[13] = ATG_RORE_CIS: Attagene CIS-FACTORIAL HepG2 Assay for human RAR-related Orphan Receptor Element (RORE) (AID 2282959); conditions: HepG2 Attagene cis-factorial RORE reporter, mRNA; actives raise or lower the signal
How it was run: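 Readout: fluorescent reporter mRNA by RT-PCR plus capillary electrophoresis, 24 h after dosing transfected HepG2 cells. Endogenous transcription factor activity on a cis promoter element is measured. Gain or loss of signal fitted against DMSO.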

[14] = ATG_Sox_CIS: Attagene CIS-FACTORIAL HepG2 Assay for human SRY-box transcription factor (SOX) (AID 2282960); conditions: HepG2 Attagene cis-factorial SOX reporter, mRNA; actives raise or lower the signal
How it was run: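 Read-out: fluorescent RT-PCR products of SOX1-linked reporter transcripts resolved by capillary electrophoresis, fitted bidirectionally against DMSO. Transiently transfected HepG2 cells, 24 h after chemical exposure, endogenous transcription factor activity.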

[15] = target: Transcription factor Sp1 (Homo sapiens) (UniProt P08047); assay: ATG_Sp1_CIS: Attagene CIS-FACTORIAL HepG2 Assay for human Specificity Protein 1 (Sp1) (AID 2282961); conditions: HepG2 Sp1 cis-reporter transcription, actives raise or lower the signal
How it was run: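 Read-out: fluorescence of 6-FAM-labeled, HpaI-digested RT-PCR products separated by capillary electrophoresis. HepG2 cells carried transfected cis-element reporter units and were exposed to chemicals for 24 h; gain or loss of signal fitted relative to DMSO.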

[16] = ATG_SREBP_CIS: Attagene CIS-FACTORIAL HepG2 Assay for human Sterol Regulatory Element Binding (SREBP) (AID 2282962); conditions: HepG2 Attagene cis-factorial SREBP reporter, mRNA; actives raise or lower the signal
How it was run: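 Values derive from bidirectional curve fitting with DMSO as baseline. The underlying measurement is reporter mRNA from cis-element-regulated units in transiently transfected HepG2, quantified by RT-PCR and capillary electrophoresis after 24 h exposure.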

[17] = target: Signal transducer and activator of transcription 3 (Homo sapiens) (UniProt P40763); assay: ATG_STAT3_CIS: Attagene CIS-FACTORIAL HepG2 Assay for human Signal Transducer and Activator of Transcription 3 (STAT3) (AID 2282963); conditions: HepG2, Attagene cis-factorial STAT3 reporter transcription; actives raise or lower the signal
How it was run: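 Uses human liver HepG2 transiently carrying cis-regulated reporter transcription units. Following 24 h dosing, reporter mRNA induction was detected by RT-PCR and capillary electrophoresis, analysed bidirectionally versus DMSO.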

[18] = ATG_TA_CIS: Attagene CIS-FACTORIAL HepG2 Assay for human TA Basal Promoter (AID 2282964); conditions: HepG2 Attagene CIS-factorial TA basal promoter reporter; actives raise or lower the signal
How it was run: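 Steps: transfect HepG2 with MRTUs; dose 24 h; isolate RNA, DNase-treat, reverse-transcribe; PCR and FAM-label reporter cDNA; digest with HpaI 2h at 37 C; run capillary electrophoresis. Activity fitted both directions against DMSO.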

[19] = ATG_PXRE_CIS: Attagene CIS-FACTORIAL HepG2 Assay for human Pregnane X Receptor Element (PXRE) (AID 2282957); conditions: HepG2 Attagene CIS-FACTORIAL PXRE reporter, mRNA; actives raise or lower the signal
How it was run: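 Using HepG2 transfected with multiple reporter transcription units, endogenous factor-driven transcription was scored as reporter mRNA after 24 h exposure.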

[20] = ATG_TCF_b_cat_CIS: Attagene CIS-FACTORIAL HepG2 Assay for human T-Cell-Factor with beta-catenin (TCF/b-cat) (AID 2282965); conditions: HepG2 TCF/beta-catenin cis-reporter transcription, actives raise or lower the signal
How it was run: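 Using capillary electrophoresis as the read-out, labelled reporter cDNA fragments from transiently transfected HepG2 were sized and quantified. Exposure lasted 24 hours; activity in either direction was referenced to DMSO.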

Measured: AC50

Sequence of Transcription factor Sp1 (Homo sapiens) (P08047 whole entry, looked up): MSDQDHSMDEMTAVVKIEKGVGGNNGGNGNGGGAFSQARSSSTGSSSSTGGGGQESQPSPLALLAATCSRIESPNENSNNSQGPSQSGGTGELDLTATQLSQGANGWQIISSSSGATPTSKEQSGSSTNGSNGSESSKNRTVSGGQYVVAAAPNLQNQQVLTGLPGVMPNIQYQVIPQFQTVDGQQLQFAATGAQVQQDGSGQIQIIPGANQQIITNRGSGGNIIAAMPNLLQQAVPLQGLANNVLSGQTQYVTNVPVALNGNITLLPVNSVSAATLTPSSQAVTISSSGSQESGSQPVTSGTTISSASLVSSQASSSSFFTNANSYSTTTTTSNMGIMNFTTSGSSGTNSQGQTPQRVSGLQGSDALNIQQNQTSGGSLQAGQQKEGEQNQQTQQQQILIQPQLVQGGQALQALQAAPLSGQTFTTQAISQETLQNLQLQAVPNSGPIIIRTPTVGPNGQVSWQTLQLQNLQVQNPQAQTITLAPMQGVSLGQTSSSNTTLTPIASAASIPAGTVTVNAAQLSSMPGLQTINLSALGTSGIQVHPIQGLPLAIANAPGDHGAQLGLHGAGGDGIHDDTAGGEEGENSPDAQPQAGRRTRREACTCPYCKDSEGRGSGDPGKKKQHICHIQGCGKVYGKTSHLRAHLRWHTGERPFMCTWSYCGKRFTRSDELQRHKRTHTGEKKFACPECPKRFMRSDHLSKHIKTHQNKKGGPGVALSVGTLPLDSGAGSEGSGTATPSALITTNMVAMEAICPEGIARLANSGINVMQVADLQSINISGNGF
Sequence of Hypoxia-inducible factor 1-alpha (Homo sapiens) (Q16665 whole entry, looked up): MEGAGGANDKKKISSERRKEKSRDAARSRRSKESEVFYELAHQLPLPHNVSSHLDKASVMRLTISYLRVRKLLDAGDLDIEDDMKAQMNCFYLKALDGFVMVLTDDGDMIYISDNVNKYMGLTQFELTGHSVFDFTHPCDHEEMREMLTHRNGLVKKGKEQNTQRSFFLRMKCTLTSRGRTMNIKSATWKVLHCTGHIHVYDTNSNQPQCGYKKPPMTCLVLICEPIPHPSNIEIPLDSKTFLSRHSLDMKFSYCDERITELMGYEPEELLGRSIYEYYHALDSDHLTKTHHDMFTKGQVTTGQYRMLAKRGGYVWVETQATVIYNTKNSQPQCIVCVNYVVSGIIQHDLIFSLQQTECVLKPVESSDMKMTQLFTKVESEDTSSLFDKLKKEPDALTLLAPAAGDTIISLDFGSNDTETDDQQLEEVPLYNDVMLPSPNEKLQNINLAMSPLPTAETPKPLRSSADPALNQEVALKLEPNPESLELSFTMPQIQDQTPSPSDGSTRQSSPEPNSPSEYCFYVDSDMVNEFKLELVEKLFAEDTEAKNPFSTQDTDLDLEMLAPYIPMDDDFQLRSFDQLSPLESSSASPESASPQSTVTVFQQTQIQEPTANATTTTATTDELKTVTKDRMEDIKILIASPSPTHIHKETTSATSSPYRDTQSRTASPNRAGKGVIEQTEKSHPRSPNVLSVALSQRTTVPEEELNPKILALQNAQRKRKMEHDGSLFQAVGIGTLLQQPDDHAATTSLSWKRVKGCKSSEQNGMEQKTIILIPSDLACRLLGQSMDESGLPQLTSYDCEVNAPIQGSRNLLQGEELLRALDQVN
Sequence of Signal transducer and activator of transcription 3 (Homo sapiens) (P40763 whole entry, looked up): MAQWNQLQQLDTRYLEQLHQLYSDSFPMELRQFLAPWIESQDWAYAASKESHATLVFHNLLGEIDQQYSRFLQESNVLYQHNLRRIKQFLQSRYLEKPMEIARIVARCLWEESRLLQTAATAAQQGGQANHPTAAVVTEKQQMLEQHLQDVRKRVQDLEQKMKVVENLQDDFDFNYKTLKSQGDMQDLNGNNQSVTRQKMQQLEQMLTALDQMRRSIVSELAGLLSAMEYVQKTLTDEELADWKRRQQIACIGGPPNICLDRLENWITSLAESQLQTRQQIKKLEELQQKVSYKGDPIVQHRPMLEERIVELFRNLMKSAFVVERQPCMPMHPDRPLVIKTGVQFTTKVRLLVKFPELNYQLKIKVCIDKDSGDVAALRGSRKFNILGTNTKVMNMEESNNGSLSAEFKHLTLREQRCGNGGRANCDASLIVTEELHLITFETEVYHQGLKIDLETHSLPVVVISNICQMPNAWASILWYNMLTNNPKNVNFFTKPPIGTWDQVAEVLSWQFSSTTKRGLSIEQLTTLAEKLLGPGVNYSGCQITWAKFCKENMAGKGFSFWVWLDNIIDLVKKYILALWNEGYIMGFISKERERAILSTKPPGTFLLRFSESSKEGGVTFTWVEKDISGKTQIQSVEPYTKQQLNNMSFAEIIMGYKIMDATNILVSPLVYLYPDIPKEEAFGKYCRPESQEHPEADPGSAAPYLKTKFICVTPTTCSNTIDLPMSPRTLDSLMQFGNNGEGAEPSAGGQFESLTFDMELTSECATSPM
Sequence of Hepatocyte nuclear factor 6 (Homo sapiens) (Q9UBC0 whole entry, looked up, the tested form may be a part): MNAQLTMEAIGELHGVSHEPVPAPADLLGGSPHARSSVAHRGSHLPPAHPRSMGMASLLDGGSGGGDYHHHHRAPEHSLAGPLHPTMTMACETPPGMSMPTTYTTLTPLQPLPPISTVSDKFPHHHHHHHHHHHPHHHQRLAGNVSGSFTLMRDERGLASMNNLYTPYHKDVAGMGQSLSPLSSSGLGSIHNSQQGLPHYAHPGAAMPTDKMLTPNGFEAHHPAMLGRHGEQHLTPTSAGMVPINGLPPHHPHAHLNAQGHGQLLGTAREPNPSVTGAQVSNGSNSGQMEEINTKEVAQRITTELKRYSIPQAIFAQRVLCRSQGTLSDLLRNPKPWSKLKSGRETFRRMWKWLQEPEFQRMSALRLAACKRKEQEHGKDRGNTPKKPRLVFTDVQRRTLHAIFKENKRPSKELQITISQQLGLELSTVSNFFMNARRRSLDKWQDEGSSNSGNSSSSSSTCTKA
Sequence of Heat shock factor protein 1 (Homo sapiens) (Q00613 whole entry, looked up, the tested form may be a part): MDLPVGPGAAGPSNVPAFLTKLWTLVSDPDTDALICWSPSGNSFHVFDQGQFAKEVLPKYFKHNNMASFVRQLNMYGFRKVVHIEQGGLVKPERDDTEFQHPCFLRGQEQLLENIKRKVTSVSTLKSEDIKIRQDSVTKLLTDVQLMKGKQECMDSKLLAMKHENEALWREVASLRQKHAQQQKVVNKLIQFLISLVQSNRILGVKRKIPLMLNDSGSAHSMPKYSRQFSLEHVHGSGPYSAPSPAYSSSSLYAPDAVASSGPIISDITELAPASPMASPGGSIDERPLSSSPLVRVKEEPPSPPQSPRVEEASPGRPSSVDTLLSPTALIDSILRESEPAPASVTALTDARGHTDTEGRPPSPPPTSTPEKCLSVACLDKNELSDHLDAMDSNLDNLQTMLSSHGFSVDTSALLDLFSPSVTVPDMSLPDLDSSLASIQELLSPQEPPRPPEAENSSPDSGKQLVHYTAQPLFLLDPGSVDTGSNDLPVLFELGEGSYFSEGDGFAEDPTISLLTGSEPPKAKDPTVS
Sequence of Bile acid receptor (Homo sapiens) (Q96RI1 whole entry, looked up): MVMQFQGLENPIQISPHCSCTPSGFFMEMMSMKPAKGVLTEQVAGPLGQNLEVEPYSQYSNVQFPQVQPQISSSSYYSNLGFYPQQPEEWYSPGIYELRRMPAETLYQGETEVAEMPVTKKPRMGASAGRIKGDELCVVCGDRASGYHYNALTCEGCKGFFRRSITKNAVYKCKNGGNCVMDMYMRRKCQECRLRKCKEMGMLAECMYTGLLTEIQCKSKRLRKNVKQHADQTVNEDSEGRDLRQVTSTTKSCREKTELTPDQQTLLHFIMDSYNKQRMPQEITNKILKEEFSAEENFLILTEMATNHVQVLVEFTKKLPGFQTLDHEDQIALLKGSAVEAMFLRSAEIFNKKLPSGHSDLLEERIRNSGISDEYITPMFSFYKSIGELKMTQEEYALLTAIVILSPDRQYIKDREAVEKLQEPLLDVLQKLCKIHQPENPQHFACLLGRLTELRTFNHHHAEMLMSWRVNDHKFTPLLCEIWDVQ
Sequence of Paired box protein Pax-6 (Homo sapiens) (P26367 whole entry, looked up): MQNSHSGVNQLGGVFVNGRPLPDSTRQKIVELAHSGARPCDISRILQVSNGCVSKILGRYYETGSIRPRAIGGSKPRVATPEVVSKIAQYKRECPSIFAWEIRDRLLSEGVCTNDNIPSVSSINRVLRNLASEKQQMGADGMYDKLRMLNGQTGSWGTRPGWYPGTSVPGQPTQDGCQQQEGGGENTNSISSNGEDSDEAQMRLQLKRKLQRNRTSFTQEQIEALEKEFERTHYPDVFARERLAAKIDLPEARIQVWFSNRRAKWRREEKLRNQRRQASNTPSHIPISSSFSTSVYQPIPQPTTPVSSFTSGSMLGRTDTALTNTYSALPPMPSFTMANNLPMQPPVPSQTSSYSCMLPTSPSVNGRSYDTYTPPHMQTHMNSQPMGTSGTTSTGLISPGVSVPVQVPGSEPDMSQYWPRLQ

FC(F)(F)C(F)(C(F)(F)F)C(F)(F)C(F)(F)CC1CO1 (stereo unspecified)
not listed: [19] | [20]
inactive: all other assays above

O=C(CBr)OCc1ccccc1
inactive: all assays above

O=c1[nH]c2ccccc2c(=O)o1
not listed: [12] | [20]
inactive: all other assays above

COC(=O)C(F)(F)C(F)(F)OC(F)(C(F)(F)F)C(F)(F)OC(F)=C(F)F (stereo unspecified)
active: [12] 160 nM and 436 nM and 230 nM | [13] 0.451 µM
inactive: [1] | [2] | [3] | [4] | [5] | [6] | [7] | [8] | [9] | [10] | [11] | [13] | [14] | [15] | [16] | [17] | [18]

CC(Cl)CN(C)C (stereo unspecified)
not listed: [16]
inactive: all other assays above

CCN(CC)C1CCCCC1
not listed: [12]
inactive: all other assays above

Cc1c([N+](=O)[O-])cc2c(c1[N+](=O)[O-])C(C)(C)CC2(C)C
active: [19] 0.964 µM
not listed: [16]
inactive: all other assays above

ClC(Cl)=C(c1ccc(Cl)cc1)c1ccccc1Cl
active: [1] 43.7 µM | [2] 124 µM | [8] 41.7 µM | [9] 100 µM | [11] 100 µM | [19] 2.77 µM | [12] 55.3 µM | [15] 27.3 µM | [16] 98.5 µM
not listed: [13]
inactive: all other assays above

O=[N+]([O-])c1cc(Cl)ccc1Cl
active: [19] 56.2 µM
not listed: [12] | [20]
inactive: all other assays above

CC(=O)CCc1ccc2c(c1)OCO2
not listed: [19] | [20]
inactive: all other assays above

C=C(C)C(=O)OCC1CO1 (stereo unspecified)
not listed: [16] | [20]
inactive: all other assays above

OCC(F)(F)OC(F)(F)C(F)(F)OC(F)(F)C(F)(F)OC(F)(F)F
inactive: [1] | [2] | [3] | [4] | [5] | [7] | [8] | [9] | [10] | [11] | [19] | [12] | [13] | [14] | [15] | [16] | [17] | [18] | [20]
active: [3] 90 µM | [8] 75.6 µM | [9] 75.7 µM

O=S1(=O)OCC2C(CO1)C1(Cl)C(Cl)=C(Cl)C2(Cl)C1(Cl)Cl (stereo unspecified)
active: [3] 100 µM | [8] 142 µM | [9] 163 µM | [11] 100 µM | [19] 1.58 µM | [15] 172 µM | [16] 100 µM | [20] 11.6 µM
not listed: [6]
inactive: all other assays above
